Our source for the sensor-assay potency score (higher = more potent) values is the OligoGym collection.
Also: reference of the scale not given here.

One assay addresses NKPD1. The assay is described as follows: pooled miR-30 sensor sort-seq; sequence = guide strand. Conditions: shRNA.
Consider TTGTCGCGGAAAACGTCCCAGA, for which the sensor-assay potency score (higher = more potent) is -1.15.
The same measure, in the same setting: as for AGGAACTGCAGCTTGGTGCGGC, the figure is -1.31; as for TTACGAACAGGTGCTTGCCCAC, -0.968; as for TACTCGTAGAGGCAGTCGCGCT, -1.54.
The same measure, in the same setting: as for TCTCGCGGTACAACAGGTCGTC, the figure is -0.615; as for TACAACAGGTCGTCGCGGCTCT, -0.332; as for TTGTCGGGCACGTACTCGTAGA, -1.44.
On the same count and under the same terms, in the case of TCGCACATGAAACCCAGCTGGC it was -0.962.

In a further assay the target is NLGN1. The assay is described as above. Conditions: shRNA.
In turn, TGAGGTACCAACTCCAACCAGA displayed a sensor-assay potency score (higher = more potent) of 0.0181.
In turn, TTGCTCGTTGAAAAAGTCCTTT registered a sensor-assay potency score (higher = more potent) of -0.525.
Consider TAAATTTCCAGTACCTTCCATA, for which the sensor-assay potency score (higher = more potent) is -0.487.
Regarding TAACATTATATCATAGTTGAGA, the sensor-assay potency score (higher = more potent) was -0.468.
In turn, TATCTGAAACATTGCAACCAAC returned a sensor-assay potency score (higher = more potent) of -1.43.
Sequence TAGCATTGGACTAATAGTCATT had a sensor-assay potency score (higher = more potent) of -0.504.
Still for that read-out and setting: in the case of TTTATTTCACACAATGACCAGT it was 0.0352; in that of TTGGTCAACAAGTTCTTTGTAA, 0.00294.
Same read-out and setting: as for TTGTTGTTTGGGATCATCCTGC, the figure is 0.229; as for TTGGTATGAATGAATTTCGTGT, -0.285; as for TTGTTGTAGAGGTATACTGAGA, -1.34.

For a further assay, the target named is NLRP2. The assay is described as above. Conditions: shRNA.
As to TTCTGTTTTGAAGCGCTCCAGC, the sensor-assay potency score (higher = more potent) was -0.763.
Sequence TATACCTGCACCTATTGTCTTT gave a sensor-assay potency score (higher = more potent) of -0.461.
Same read-out and setting: as for TATTTCTTTGAACTGAGCCATC, the figure is -1.26; as for TTTCTCAGTATCAATAATCAGT, -0.723; as for TTTTTCTTCTATTTCTTCCAGC, -0.106.
TTTTTGAACACCACTCTCTGGA had a sensor-assay potency score (higher = more potent) of 0.671.
On the same count and under the same terms, as for TTCGTCTTCAATATATACCTGC, the figure is 0.466; as for TTTCTGTAAACGCTTGTGCTTC, -0.408.
Still for that read-out and setting: as for TACAACTTATGTCGCATCGCAG, the figure is -0.571.
Still for that read-out and setting: as for AAGTCATCTATTTTCAACCTGA, the figure is 0.0295; as for TTCAATATATACCTGCACCTAT, -0.184.
TTACAGTCTTGTGACCTCGAAG came in with a sensor-assay potency score (higher = more potent) of -1.08.

The target of a further assay is NLRP3. The assay is described as above. The following applies: shRNA.
TTGGCTTTCACTTCAATCCATT: the sensor-assay potency score (higher = more potent) was -0.825.
The sequence AAGCTGTAGAACTTCTCGCAGT gave a sensor-assay potency score (higher = more potent) of -0.94.
On the same count and under the same terms, as for TTTTGGAACAGGTTCATCCTCA, the figure is -0.144; as for TTGAAGTCGATCATTAGCGTGG, 0.548.
On the same count and under the same terms, in the case of TCAAACAGCAACTCCATCTTAA it was -0.477; in that of TTGTCTAATTCCAACACCTGAA, -0.802; in that of TTCTCTGTCTGACCCCTCGGGA, -1.19.
On the same count and under the same terms, as for TGTGATGACAACAACACCCGAT, the figure is 0.603; as for TTACAAATAGAGATTCTCGAAA, -0.224.
